Assay outcomes from PubChem BioAssay.
The full list was thinned out, with hits kept by preference.
Peg3 imprint – induces erasure of genomic imprints in mouse ES cells; mouse ES Peg3-LacZ reporter, beta-gal luminescence, 40 h; Potency, µM (highest dose often 60.7 µM), actives largely listed as activators; 110,000 tested, 0.02% active; AID 1948
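Readout: BetaGlo luminescence (5 min, room temp) for LacZ from the normally silent maternal Peg3 allele in female Peg3LacZ-Neo ES cells. Cells 300/well, 40 h, 37C, 5% CO2. Data normalized per plate to negative controls.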
ERK AVP inh – blocks ERK signaling stimulated by vasopressin; HEK293-V1b, vasopressin-stimulated pERK AlphaScreen; Potency, µM (series often up to 57.5 µM), usual class: inhibitors; 72,000 tested, 0.99% active; AID 995; also: nearly all actives have a fitted effect of over 55% in size
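qHTS, compounds titrated on V1b-expressing HEK293 cells. Preincubation 30 min at 37C, vasopressin 25 nM for 5 min, lysis 10 min, bead incubation 5 hr at room temperature.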
CRE-bla Fsk – CRE-bla signaling modulation under forskolin stimulation. Potency, µM (highest dose often 38.2 µM), actives largely listed as activators. 71,000 tested, 2.5% active. CHO CRE-bla reporter (cAMP response element driving beta-lactamase), forskolin EC10, beta-lactamase ratio; active = well fitted activation curve with a large enough effect in the signal ratio, with a control signal flat, not every such curve was filed as active; inconclusive = small, poorly fitted or top-dose-only effect, or effect the other way, or a change in a side signal; the % refers to the signal ratio
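CRE-bla CHO cells stimulated with EC10 NKH 477 (water-soluble forskolin) and compound titrations, 3 h at 37C; beta-lactamase read with CCF4 after 2 h at room temperature. Activity from 460/530 nm emission ratio, AC50 values for positive or negative modulation.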
IkB sig inh – suppresses IkB signaling in ABC-DLBCL reporter cells | 110,000 tested, 0.04% active | AID 445 | Potency, µM (highest dose often 57.1 µM) | ABC-DLBCL IkBa-CBG/CBR dual luciferase ratio, 4 h; response scale: scaled: untreated 0%, proteasome inhibitor 100%; active = well fitted curve in the direction sought with a large enough effect in the signal ratio, not every such curve was filed as active; inconclusive = small, poorly fitted or top-dose-only effect, or a change in a side signal; the % refers to the signal ratio;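 also: the direction sought is a rising ratio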
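Luminescence ratio of IκBα-fused green versus native red beetle luciferase in OCI-Ly3 cells, 4 h post-doxycycline with compound; red signal alone, scaled from basal (0%) to zero light (-100%), flagged nonspecific or cytotoxic effects.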
Of the large screens only hits and unclear results are named; the others gave an inactive call. Unless noted, calls follow the shape of the dose curve; as a rule, active = well fitted curve in the direction sought with a large enough effect; inconclusive = small, poorly fitted or top-dose-only effect, or another doubt; inactive = no such curve, though single readings can be large; an effect the other way counts as inactive or inconclusive.

O=C1OC(=O)c2ccccc21	none
CCCCOc1cc(C[C@@H]2CNC(=O)N2)ccc1OC	ERK AVP inh inconclusive, CRE-bla Fsk 0.4µM, IkB sig inh inconclusive
CCOC(=O)C1CCN(C(=O)Nc2ccc3nc(-c4ccco4)c(-c4ccco4)nc3c2)CC1	ERK AVP inh 25.1µM
CCOC(=O)CC(=O)CSc1nc(C)nc2c1oc1ccccc12	CRE-bla Fsk 10µM
O=S(=O)(NC1CC2CCC1C2)c1ccc2c(c1)OCCO2 (stereo not drawn)	ERK AVP inh 25µM
N#CC1=C(N)Oc2n[nH]c(-c3ccc(F)cc3)c2C1c1ccncc1 (stereo not drawn)	none
CCCn1c(-c2ccc(F)cc2)nc2c(NCCN(C)C)nc(C)nc21	none (no result: IkB sig inh)
COc1ncc2nc(-c3cc(F)cc(F)c3)c(=O)n(CCc3ccccc3)c2n1	CRE-bla Fsk 10µM (no result: Peg3 imprint)
CCOC(=O)c1c(NC(=O)COc2ccc(Cl)cc2C)sc(C(C)=O)c1C	none (no result: ERK AVP inh, CRE-bla Fsk)
COC1=CC(=O)C(O)=C/C1=C\C=C\c1ccccc1	none (no result: CRE-bla Fsk, IkB sig inh)
O=C(COc1ccc(-n2cnnn2)cc1)NCCc1ccc(F)cc1	CRE-bla Fsk 0.0631µM
CC1=CC(C)(C)N2C(=O)C3(C(C#N)=C(N)Oc4cc(O)ccc43)c3cccc1c32 (stereo not drawn)	CRE-bla Fsk 3.2µM
COCCn1c(=O)c(-c2cccs2)nc2cnc(OC)nc21	CRE-bla Fsk 2.5µM
O=C(Cn1c(=O)n2ncnc2c2c3c(sc21)CCCC3)c1ccccc1	none
CCCc1nc(N)c(C#N)c(-c2ccco2)c1CC	CRE-bla Fsk 7.94µM
CCCCCSc1nc2c(c(=O)[nH]c(=O)n2C)n1CC	CRE-bla Fsk 7.94µM (no result: ERK AVP inh)
CCCC(c1nnnn1Cc1cccs1)N1CCN(C2CCCC2)CC1 (stereo not drawn)	none
O=C(O)C1CCCN1S(=O)(=O)c1cccc2cccnc12 (stereo not drawn)	none (no result: ERK AVP inh)
C/C(CCN1CCc2nc(-c3ccccc3)c(-c3ccccc3)cc2C1)=N\OC[C@@H](O)COCc1ccco1	none (no result: Peg3 imprint, CRE-bla Fsk, IkB sig inh)
Cc1nc(SCC(=O)O)c2oc3ccccc3c2n1	CRE-bla Fsk inconclusive
CCN1C(=O)CC(N2CCN(c3ccc(C(=O)c4ccccc4)cc3)CC2)C1=O (stereo not drawn)	ERK AVP inh 16µM
CCn1c2ccccc2c2nnc(SCC(=O)N3CC(C)OC(C)C3)nc21 (stereo not drawn)	ERK AVP inh inconclusive, CRE-bla Fsk 10µM
CCOC(=O)Nc1oc2ccccc2c(=O)c1CN1CCOCC1	CRE-bla Fsk 10µM
CCOC(=O)CC(=O)CSc1nc(-c2cccnc2)ccc1C#N	ERK AVP inh inconclusive, CRE-bla Fsk 10µM
CCOC(=O)c1cnc(-n2nc(C)cc2C)nc1Nc1ccc(N(C)C)cc1	ERK AVP inh inconclusive, CRE-bla Fsk 0.631µM
O=C1OC(c2cc(I)c(O)c(I)c2)(c2cc(I)c(O)c(I)c2)c2ccccc21	none (no result: ERK AVP inh, CRE-bla Fsk, IkB sig inh)
N#Cc1nc(-c2cccc3ccccc23)oc1NCCN1CCOCC1	CRE-bla Fsk 10µM
CCOC(=O)c1c(NC(C)=O)sc2c1CCCNC2=O	ERK AVP inh inconclusive, CRE-bla Fsk 12.6µM
ICCc1ccccc1	none
NC(N)=NCCC[C@H](NC(=O)CC1(CC(=O)N2CCN(C3c4ccccc4NC(=O)c4ccccc43)CC2)CCCC1)C(=O)NCCn1c(=O)n(-c2ccccc2)n(-c2ccccc2)c1=O (stereo partly drawn)	none (no result: CRE-bla Fsk, IkB sig inh)
Cc1ccc(C2NC(=O)c3c(sc4c3CCN(C)C4)N2)o1 (stereo not drawn)	ERK AVP inh inconclusive, CRE-bla Fsk inconclusive
COc1ccc(S(=O)(=O)N2CCC(C(=O)N3CCCCC3)CC2)cc1OC	none (no result: Peg3 imprint)
O=C(/C=C\c1ccc(O)c(O)c1)O[C@H]1C[C@@](O)(C(=O)O)C[C@H](O)[C@@H]1O	none (no result: Peg3 imprint, ERK AVP inh)
N/C(CSc1nc(-c2ccccc2)c(-c2ccccc2)o1)=N\O	ERK AVP inh 31.6µM, CRE-bla Fsk inconclusive, IkB sig inh inconclusive
CCCCCSc1nc2c(c(=O)[nH]c(=O)n2C)n1C(C)C	CRE-bla Fsk 10µM (no result: ERK AVP inh)
CC1(C)Cc2c(sc3c2c(=N)n(Cc2ccco2)c(=O)n3Cc2ccc(Cl)cc2)CO1	CRE-bla Fsk 0.2µM
O=C1[C@H]2[C@H]3[C@H](O)[C@H](O)C/C(=N/OCc4ccccc4)[C@@H]3CC[C@@H]2C(=O)N1C[C@@H]1CCCO1	none (no result: Peg3 imprint, CRE-bla Fsk, IkB sig inh)
COc1ccc2c(c1)c(=O)oc1cc(OCC(=O)N3CCCC(C)C3)ccc12 (stereo not drawn)	ERK AVP inh 31.6µM, CRE-bla Fsk inconclusive, IkB sig inh inconclusive
COc1c2c(nc3ccccc13)O[C@@H]([C@@](C)(O)CO)C2	none (no result: Peg3 imprint)
COc1cc(OC)c(-c2nnc(-c3ccc(OC)c(OC)c3OC)o2)cc1OC	ERK AVP inh inconclusive, CRE-bla Fsk 4µM
COc1ccc(/C=C/C(=O)c2ccc(O)cc2O)cc1OC	ERK AVP inh 16µM (no result: CRE-bla Fsk, IkB sig inh)
C/C(=C\CNc1ncnc2c1ncn2[C@@H]1O[C@@H](CO)[C@@H](O)[C@H]1O)CO	none (no result: Peg3 imprint, ERK AVP inh)
Cc1cc(NC(=O)Nc2ccc(N(C)C)cc2)c2cc(F)cc(F)c2n1	ERK AVP inh inconclusive, IkB sig inh inconclusive
CN(CCc1ccccn1)c1ccc2c(c1)C(=O)c1ccccc1-2	none
COc1ccc(N2CCN(C(=O)C(Cc3ccccc3)n3cccc3)CC2)cc1 (stereo not drawn)	ERK AVP inh 25.1µM
CC1(C)CC(=O)C2=C(C1)NC(SCC(=O)Nc1ccccc1)=C(C#N)C2c1ccco1 (stereo not drawn)	CRE-bla Fsk 13µM
CCN(CC)c1nc(C#N)cc(-c2ccc(OC)cc2)n1	CRE-bla Fsk 13µM
CC1=C(/C=C\C(=O)O)C(C)(C)CCC1	none
Clc1cccc(-n2ncc3c(N4CCN(Cc5ccccc5)CC4)ncnc32)c1	IkB sig inh inconclusive (no result: ERK AVP inh, CRE-bla Fsk)
CCOc1ccc(C(=O)Nc2ccc3c(c2)OCCO3)cc1OC	none
Oc1c(C(c2cccs2)N2CCN(c3cccc(Cl)c3)CC2)sc2ncnn12 (stereo not drawn)	CRE-bla Fsk 12.6µM (no result: ERK AVP inh)
COc1ccc([C@@H]2OC[C@]3(COC(C)=O)[C@H](C)C=C(C)[C@@H]2[C@H]3C)cc1	none (no result: Peg3 imprint, ERK AVP inh)
O=c1cnc2cnc(OCc3ccccc3)nc2n1CCc1ccccc1	CRE-bla Fsk inconclusive (no result: Peg3 imprint)
O=C(Nc1ccc(CN2CCOCC2)cc1)c1ccc(-c2ccc(Br)cc2)o1	ERK AVP inh 31.6µM, IkB sig inh inconclusive
CC(C)Cn1c(N)c(C(=O)NCCN2CCOCC2)c2nc3ccccc3nc21	CRE-bla Fsk 10µM
COc1ccc(O[C@H]2C=C[C@@H](c3ccccc3)O[C@H]2CO/N=C2/c3cc(OC)ccc3O[C@@H](c3cccc(OC)c3)[C@H]2O)cc1	none (no result: Peg3 imprint, CRE-bla Fsk, IkB sig inh)
